Structures can show the parent of a compound that is named as a salt.
Experiments:
Conditions in all cases: incubation time: 27 h, anaerobic, 37 °C;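 for the amine columns active = adjusted P below 0.05 in both replicates with a change the same way and a mean fold change under 0.8 or over 1.25; inactive = the rest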
[1] = test system: Clostridium sporogenes DSM 1664; experiment: growth (OD595) fold change vs plate DMSO controls (fold change (ratio)); higher = more growth
How it was run: (§1)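 Absorbance at 595 nm was read after shaking the anaerobic mGAM cultures, which had grown in 96-well plates for 27 h at 37 °C. After blank subtraction and background correction against 20 µM compound solutions in water, a calibration factor of 5 gave OD values. Growth is the fold change against the median of the plate's DMSO controls. Values are the mean of 2 biological replicates, with fold changes above 1.5 set to NA.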

[2] = test system: Escherichia coli IAI1; experiment: as above
How it was run: as §1

[3] = test system: Klebsiella aerogenes DSM 30053; experiment: as above
How it was run: as §1

[4] = test system: Ruminococcus gnavus DSM 108212; experiment: as above
How it was run: as §1

[5] = test system: Klebsiella aerogenes DSM 30053; experiment: fold change of Histamine concentration vs plate DMSO controls (fold change (ratio)); higher = more amine produced, active = hit call of the paper (significant change in both replicates, either direction)
How it was run: (§2)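 In 80 µL wells, cultures of four gut bacterial strains in mGAM started at OD 0.1 before a 1:1 dilution and grew anaerobically at 37 °C for 27 h. Compounds were added to 20 µM final, except sweeteners at 50 µM final. After extraction of whole cultures with cold acetonitrile/methanol plus 0.1% formic acid and centrifugation, amines were measured by LC–triple-quadrupole MS in dynamic MRM mode against external calibration curves, with within-batch drift correction. Values give fold change over DMSO controls on the same plate, averaged across 2 biological replicates.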

[6] = test system: Clostridium sporogenes DSM 1664; experiment: fold change of Tryptamine concentration vs plate DMSO controls (fold change (ratio)); higher = more amine produced, active = hit call of the paper (significant change in both replicates, either direction)
How it was run: as §2

[7] = test system: Ruminococcus gnavus DSM 108212; experiment: as above
How it was run: as §2

[8] = test system: Escherichia coli IAI1; experiment: fold change of Putrescine concentration vs plate DMSO controls (fold change (ratio)); higher = more amine produced, active = hit call of the paper (significant change in both replicates, either direction)
How it was run: as §2

[9] = test system: Klebsiella aerogenes DSM 30053; experiment: as above
How it was run: as §2

[10] = test system: Escherichia coli IAI1; experiment: fold change of Cadaverine concentration vs plate DMSO controls (fold change (ratio)); higher = more amine produced, active = hit call of the paper (significant change in both replicates, either direction)
How it was run: as §2

[11] = test system: Klebsiella aerogenes DSM 30053; experiment: as above
How it was run: as §2

[12] = test system: Ruminococcus gnavus DSM 108212; experiment: fold change of 2-Phenylethylamine concentration vs plate DMSO controls (fold change (ratio)); higher = more amine produced, active = hit call of the paper (significant change in both replicates, either direction)
How it was run: as §2

SMILES | growth [1] | growth [2] | growth [3] | growth [4] | fold change of Histamine concentration [5] | fold change of Tryptamine concentration [6] | fold change of Tryptamine concentration [7] | fold change of Putrescine concentration [8] | fold change of Putrescine concentration [9] | fold change of Cadaverine concentration [10] | fold change of Cadaverine concentration [11] | fold change of 2-Phenylethylamine concentration [12]
N[C@@H](C(=O)N[C@@H]1C(=O)N2C(C(=O)O)=C(Cl)CS[C@H]12)c1ccccc1 [Cefaclor hydrate] (20 µM) | 0.594 | 0.999 | 1.06 | 0.999 | 0.947 (inactive) | 0.846 (inactive) | 0.783 (inactive) | 0.939 (inactive) | 1.07 (inactive) | 1.23 (inactive) | 1.03 (inactive) | 0.859 (inactive)
CCCCCOC(=O)Nc1nc(=O)n([C@@H]2O[C@H](C)[C@@H](O)[C@H]2O)cc1F [Capecitabine] (20 µM) | 1.12 | 0.991 | 1.07 | 0.98 | 0.921 (inactive) | 0.982 (inactive) | 1.03 (inactive) | 0.993 (inactive) | 0.99 (inactive) | 1.01 (inactive) | 1 (inactive) | 1.06 (inactive)
CCCSc1ccc2[nH]c(NC(=O)OC)nc2c1 [Albendazole] (20 µM) | 0.989 | 1.01 | 1.05 | 0.661 | 1.09 (inactive) | 0.961 (inactive) | 1.07 (inactive) | 1.01 (inactive) | 1.02 (inactive) | 0.982 (inactive) | 1.01 (inactive) | 1.13 (inactive)
NC(N)=Nc1nc(CSCC/C(N)=N/S(N)(=O)=O)cs1 [Famotidine] (20 µM) | 0.878 | 0.928 | 0.855 | 0.824 | 1.04 (inactive) | 1.02 (inactive) | 1.03 (inactive) | 1.03 (inactive) | 0.999 (inactive) | 0.975 (inactive) | 0.99 (inactive) | 1.07 (inactive)
CC(C)(C)NCC(O)CSc1nc(-c2ccc(C(N)=O)s2)cs1 (stereo not drawn) [Arotinolol hydrochloride] (20 µM) | 1.07 | 1.02 | 1.02 | 1.01 | 1.01 (inactive) | 1.01 (inactive) | 1.05 (inactive) | 0.978 (inactive) | 1 (inactive) | 0.928 (inactive) | 0.989 (inactive) | 1.1 (inactive)
CNCCCC12CCC(c3ccccc31)c1ccccc12 [Maprotiline hydrochloride] (20 µM) | 1.03 | 1.01 | 0.999 | 1.09 | 0.982 (inactive) | 0.973 (inactive) | 0.913 (inactive) | 1.02 (inactive) | 1.01 (inactive) | 1.03 (inactive) | 1.01 (inactive) | 0.884 (inactive)
CN(C)C(=N)NC(=N)N [Metformin hydrochloride] (20 µM) | 0.988 | 1.02 | 0.989 | 1.26 | 0.96 (inactive) | 1 (inactive) | 1.06 (inactive) | 1.03 (inactive) | 0.96 (inactive) | 0.962 (inactive) | 1.02 (inactive) | 1.08 (inactive)
CC[N+](CC)(CC(=O)Nc1c(C)cccc1C)Cc1ccccc1 [Denatonium benzoate] (20 µM) | 0.911 | 1.2 | 1.02 | 1.02 | 0.934 (inactive) | 0.999 (inactive) | 0.99 (inactive) | 1 (inactive) | 0.995 (inactive) | 0.91 (inactive) | 1 (inactive) | 0.945 (inactive)
O=C(O)CNC(=O)C(CS)Cc1ccccc1 (stereo not drawn) [Thiorphan] (20 µM) | 1.06 | 1.02 | 1.05 | 0.855 | 0.964 (inactive) | 1.22 (inactive) | 1.04 (inactive) | 0.969 (inactive) | 0.983 (inactive) | 0.956 (inactive) | 1.02 (inactive) | 1.02 (inactive)
CCC1=C(C)CN(C(=O)NCCc2ccc(S(=O)(=O)NC(=O)N[C@H]3CC[C@H](C)CC3)cc2)C1=O [Glimepiride] (20 µM) | 1.02 | 1.03 | 1.02 | 0.969 | 0.985 (inactive) | 0.934 (inactive) | 0.995 (inactive) | 0.976 (inactive) | 0.997 (inactive) | 1.04 (inactive) | 0.993 (inactive) | 1.02 (inactive)
CN1CC(O)c2cc(N=NC(N)=O)c(O)cc21 (stereo not drawn) [Carbazochrome] (20 µM) | 0.927 | 1.01 | 0.984 | 0.959 | 1.07 (inactive) | 1.1 (inactive) | 1.15 (inactive) | 1.05 (inactive) | 1.01 (inactive) | 0.914 (inactive) | 1.07 (inactive) | 1.34 (inactive)
CCOc1cc(N)c(Cl)cc1C(=O)NCC1CN(Cc2ccc(F)cc2)CCO1 (stereo not drawn) [Mosapride] (20 µM) | 1.14 | 0.963 | 0.978 | 1.08 | 1.05 (inactive) | 1.03 (inactive) | 0.938 (inactive) | 0.985 (inactive) | 1.02 (inactive) | 0.998 (inactive) | 0.992 (inactive) | 0.936 (inactive)
CCCN[C@H]1CCc2nc(N)sc2C1 [Pramipexole dihydrochloride] (20 µM) | 0.931 | 0.975 | 1.01 | 1.01 | 1.05 (inactive) | 0.946 (inactive) | 0.974 (inactive) | 0.977 (inactive) | 1.05 (inactive) | 0.98 (inactive) | 1.01 (inactive) | 0.923 (inactive)
Clc1ccccc1C(c1ccccc1)(c1ccccc1)n1ccnc1 [Clotrimazole] (20 µM) | 0.97 | 0.974 | 0.998 | 0.513 | 0.999 (inactive) | 0.977 (inactive) | 0.887 (inactive) | 0.997 (inactive) | 1.02 (inactive) | 0.955 (inactive) | 1.01 (inactive) | 0.929 (inactive)
CC(=O)Nc1ccc(CC(=O)O)cc1 [Actarit] (20 µM) | 0.864 | 0.972 | 1.03 | 1.11 | 1.02 (inactive) | 1.03 (inactive) | 0.992 (inactive) | 1.35 (inactive) | 1 (inactive) | 0.96 (inactive) | 1.01 (inactive) | 0.944 (inactive)
OC[C@H](O)C(O)[C@@H](O)CO [L-Arabinitol] (50 µM) | 1.11 | 0.995 | 0.979 | 0.985 | 1 (inactive) | 0.956 (inactive) | 0.939 (inactive) | 1.06 (inactive) | 1.02 (inactive) | 0.981 (inactive) | 0.984 (inactive) | 0.908 (inactive)
C[C@@H]1C[C@H]2[C@@H]3C[C@H](F)C4=CC(=O)C=C[C@]4(C)[C@@]3(F)[C@@H](O)C[C@]2(C)[C@@]1(O)C(=O)CO [Flumethasone] (20 µM) | 1.02 | 1 | 1.01 | 1.2 | 0.997 (inactive) | 0.979 (inactive) | 1.01 (inactive) | 0.991 (inactive) | 0.989 (inactive) | 1.04 (inactive) | 0.991 (inactive) | 0.972 (inactive)
COc1ccc(C(=O)NCc2ccc(OCCN(C)C)cc2)cc1OC [Itopride] (20 µM) | 1.15 | 1.1 | 1.08 | 1.2 | 0.925 (inactive) | 1.05 (inactive) | 1.04 (inactive) | 1.09 (inactive) | 0.98 (inactive) | 0.942 (inactive) | 1.06 (inactive) | 1.04 (inactive)
CC(C)(C(=O)c1cccnc1)c1cccnc1 [Metyrapone] (20 µM) | 1.01 | 1.01 | 1.01 | 1 | 1.03 (inactive) | 1 (inactive) | 1 (inactive) | 0.985 (inactive) | 1.02 (inactive) | 1.01 (inactive) | 1 (inactive) | 1.01 (inactive)
CN(C(=O)CN(CCO)CC(=O)N(C)C(C)(C)Cc1ccccc1)C(C)(C)Cc1ccccc1 [Oxethazaine] (20 µM) | 1.23 | 1.05 | 1 | 0.384 | 0.971 (inactive) | 0.918 (inactive) | 0.602 (active) | 1.1 (inactive) | 1 (inactive) | 1.01 (inactive) | 0.988 (inactive) | 0.728 (active)
CC1(C)O[C@@H]2C[C@H]3[C@@H]4CCC5=CC(=O)C=C[C@]5(C)[C@H]4[C@@H](O)C[C@]3(C)[C@]2(C(=O)CO)O1 [Desonide] (20 µM) | 0.99 | 1.02 | 1.01 | 1.21 | 1.05 (inactive) | 1.18 (inactive) | 1.14 (inactive) | 0.903 (inactive) | 0.991 (inactive) | 0.893 (inactive) | 0.997 (inactive) | 1.23 (inactive)
NC(=O)C1CO1 (stereo not drawn) [Glycidamide] (20 µM) | 0.988 | 0.992 | 0.998 | 1.06 | 1.05 (inactive) | 0.935 (inactive) | 0.988 (inactive) | 0.993 (inactive) | 1.07 (inactive) | 1.02 (inactive) | 1.02 (inactive) | 0.973 (inactive)
C[C@]12C[C@H](O)[C@H]3[C@@H](CCC4=CC(=O)CC[C@@]43C)[C@@H]1CC[C@@H]2C(=O)CO [Corticosterone] (20 µM) | 0.994 | 1.05 | 1.07 | 1.11 | 0.992 (inactive) | 0.971 (inactive) | 0.998 (inactive) | 1.05 (inactive) | 0.99 (inactive) | 1.01 (inactive) | 1 (inactive) | 1.04 (inactive)
Nc1nc(=O)n([C@@H]2CS[C@H](CO)O2)cc1F [(-) Emtricitabine] (20 µM) | 1.11 | 0.995 | 0.981 | 1.12 | 1.01 (inactive) | 1.03 (inactive) | 1.03 (inactive) | 1.01 (inactive) | 0.985 (inactive) | 0.996 (inactive) | 0.991 (inactive) | 1.06 (inactive)
